This note sets out measurements from PubChem BioAssay (Tox21).

A number with no mark means an inactive call. Inconclusive results are not listed. Calls of active or inactive are those of the source. Unless noted, calls follow the shape of the dose curve; as a rule, active = well fitted curve in the direction sought with a large enough effect in the repeat runs; inconclusive = weak or mixed curves; inactive = no such curve, though single readings can be large; an effect the other way counts as inactive or inconclusive.

Experiment [1] is described as follows: qHTS RealTime-Glo MT Cell Viability Assay in HEK293 cells - 0 hour (AID 1224880). Also: top concentration of the series differs between compounds; nearly all actives have a fitted effect of over 45% in size. The method in brief: (§1)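 Tox21 screen in HEK293 using RealTime-Glo MT chemistry, with cells and reagent co-dispensed. Luminescence proportional to viable cell number was captured at intervals during 40 h compound exposure at 37 C.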
Background: Quantitative high-throughput screening tests each substance at several concentrations.

A short description of experiment [2]: A CellTox Green Cytotoxicity Assay to monitor cytotoxicity in HEK293 cells - 32 hour (AID 1224881). Also: nearly all actives have a fitted effect of over 40% in size. The method in brief: (§2)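 Seeding of HEK293 cells together with cytotoxicity dye preceded a 5 h incubation at 37 C/5% CO2. Test compounds in DMSO were then added and fluorescence monitored across 40 h.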
Experiment [3] in a line: A CellTox Green Cytotoxicity Assay to monitor cytotoxicity in HepG2 cells - 0 hour (AID 1224882). Also: nearly all actives have a fitted effect of over 35% in size. The method in brief:
(§3)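 Nonlytic assay: viable cells exclude the dye, so fluorescence scales with cell death. HepG2 at 600 cells/well, compounds added after 5 h, signal read across 40 h.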

Experiment [4] is described as follows: A CellTox Green Cytotoxicity Assay to monitor cytotoxicity in HepG2 cells - 32 hour (AID 1224883). Also: nearly all actives have a fitted effect of over 50% in size. The method in brief: as §3
Experiment [5] in a line: A CellTox Green Cytotoxicity Assay to monitor cytotoxicity in HEK293 cells - 8 hour (AID 1224884). Also: nearly all actives have a fitted effect of over 35% in size. The method in brief: as §2
Experiment [6] is described as follows: qHTS RealTime-Glo MT Cell Viability Assay in HepG2 cells - 16 hour (AID 1224885). Also: nearly all actives have a fitted effect of over 50% in size. The method in brief: (§4)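 Cell number in HepG2 cultures estimated from NanoLuc luminescence generated by metabolic reduction of a prosubstrate by living cells. The homogeneous, nonlytic format allowed repeated reads at 0, 8, 16, 24, 32 and 40 h of compound exposure.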
Experiment [7] is described as follows: qHTS RealTime-Glo MT Cell Viability Assay in HEK293 cells - 24 hour (AID 1224886). Also: top concentration of the series differs between compounds; nearly all actives have a fitted effect of over 50% in size. The method in brief:
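Homogeneous bioluminescent viability format in HEK293 cells (600 cells/well). Following 5 h at 37 C/5% CO2, 23 nL compound was pintooled; the signal was measured repeatedly during 40 h incubation.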

Experiment [8] can be described thus: qHTS RealTime-Glo MT Cell Viability Assay in HEK293 cells - 8 hour (AID 1224887). Also: top concentration of the series differs between compounds; nearly all actives have a fitted effect of over 50% in size. The method in brief:
as §1

The nature of experiment [9]: A CellTox Green Cytotoxicity Assay to monitor cytotoxicity in HEK293 cells - 16 hour (AID 1224888). Also: nearly all actives have a fitted effect of over 35% in size. The method in brief:
as §2

A short description of experiment [10]: qHTS RealTime-Glo MT Cell Viability Assay in HepG2 cells - 0 hour (AID 1224889). Also: nearly all actives have a fitted effect of over 50% in size. The method in brief:
as §4

The nature of experiment [11]: A CellTox Green Cytotoxicity Assay to monitor cytotoxicity in HepG2 cells - 8 hour (AID 1224890). Also: nearly all actives have a fitted effect of over 45% in size. The method in brief: as §3
Experiment [12] can be described thus: qHTS assay to identify small molecule antagonists of the estrogen receptor alpha (ER-alpha) signaling pathway using the BG1 cell line in the presence of 0.1 nM 17-beta-estradiol - cell viability counter screen (AID 1259241). Also: nearly all actives have a fitted effect of over 40% in size. The method in brief:
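VM7Luc4E2 cells (endogenous full-length ER-alpha, 4xERE-luciferase), cultured 5 days in charcoal-stripped serum, exposed to compounds with 0.1 nM 17beta-estradiol (final) for 22 hr at 37C. Viability read in same wells as live-cell protease fluorescence after 30 min.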

Experiment [13] in a line: qHTS assay to identify small molecule antagonists of the androgen receptor (AR) signaling pathway using the MDA cell line in the presence of 0.5 nM R1881 - cell viability counter screen (AID 1259242). Also: nearly all actives have a fitted effect of over 45% in size. The method in brief: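 R1881 at 0.5 nM final stimulated MDA-kb2 cells during 16 hr compound treatment at 37C. Cytotoxicity read: CellTiter-Fluor fluorescence after 30 min.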

The target in experiment [14] is Estrogen receptor (Homo sapiens) (UniProt P03372). Nature of the experiment: qHTS assay to identify small molecule antagonists of the estrogen receptor alpha (ER-alpha) signaling pathway using the BG1 cell line in the presence of 0.1 nM 17-beta-estradiol (AID 1259244). Also: nearly all actives have a fitted effect of over 50% in size. The method in brief: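 VM7Luc4E2; 4xERE-luciferase; 0.1 nM E2 final; 22 h co-incubation, 37C; ONE-Glo luminescence after 30 min at room temperature.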

Experiment [15] can be described thus: qHTS assay to identify small molecule HDAC inhibitors (AID 1259364). Also: potency is read from the fitted curve at half-maximal effect.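 Also: wild-type HCT-116 cells with endogenous class I/II HDAC activity; nearly all actives have a fitted effect of over 45% in size.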 The method in brief:
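Relative class I and II HDAC activity is taken from the luminogenic signal in HCT-116 cells, with compound exposure 2 hr and reagent development 30 min at room temperature.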

A short description of experiment [16]: qHTS assay to identify small molecule HDAC inhibitors - cell viability counter screen (AID 1259365). The method in brief:
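Wild-type HCT-116 cells, 1,500/well, cultured overnight, then compound-treated 2 h at 37 C. Viability measured as ATP luminescence with CellTiter-Glo after 30 min at room temperature.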

Experiment [17] is described as follows: qHTS assay to identify small molecule agonists of the sonic hedgehog signaling (Shh) pathway - cell viability counter screen (AID 1259366). Also: nearly all actives have a fitted effect of over 50% in size. Also: potency is read from the fitted curve at half-maximal effect. The method in brief:
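NIH/3T3-derived Gli1-Luc reporter cells, 2,000 per well, received compound after 4 h and were treated about 23 h at 37C. Viability measured in the same wells by CellTiter-Fluor fluorescence after 1 h.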

Experiment [18] is described as follows: qHTS assay to identify small molecule antagonists of the sonic hedgehog signaling (Shh) pathway - cell viability counter screen (AID 1259367). Also: nearly all actives have a fitted effect of over 55% in size. Also: potency is read from the fitted curve at half-maximal effect. The method in brief:
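Seed 3T3 Gli1-Luc cells at 2,000 per well; incubate 4 hr; add compound in DMSO, then conditioned medium; incubate at 37C with 5% CO2; add CellTiter-Fluor after 23 hr; read fluorescence 1 hr later.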

A short description of experiment [19]: qHTS assay to identify small molecule phospholipidosis (PLD) inducers (AID 1259344; active = well fitted curve in the direction sought with a large enough effect; an effect the other way counts as inactive or inconclusive). The method in brief:
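Quantitative HTS in HepG2: compound plus LipidTOX Red dye for 24 h, paraformaldehyde fixation with Hoechst 33342, widefield high-content imaging; amiodarone as positive and DMSO as negative control.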

Sequence of Estrogen receptor (Homo sapiens) (P03372 whole entry, looked up): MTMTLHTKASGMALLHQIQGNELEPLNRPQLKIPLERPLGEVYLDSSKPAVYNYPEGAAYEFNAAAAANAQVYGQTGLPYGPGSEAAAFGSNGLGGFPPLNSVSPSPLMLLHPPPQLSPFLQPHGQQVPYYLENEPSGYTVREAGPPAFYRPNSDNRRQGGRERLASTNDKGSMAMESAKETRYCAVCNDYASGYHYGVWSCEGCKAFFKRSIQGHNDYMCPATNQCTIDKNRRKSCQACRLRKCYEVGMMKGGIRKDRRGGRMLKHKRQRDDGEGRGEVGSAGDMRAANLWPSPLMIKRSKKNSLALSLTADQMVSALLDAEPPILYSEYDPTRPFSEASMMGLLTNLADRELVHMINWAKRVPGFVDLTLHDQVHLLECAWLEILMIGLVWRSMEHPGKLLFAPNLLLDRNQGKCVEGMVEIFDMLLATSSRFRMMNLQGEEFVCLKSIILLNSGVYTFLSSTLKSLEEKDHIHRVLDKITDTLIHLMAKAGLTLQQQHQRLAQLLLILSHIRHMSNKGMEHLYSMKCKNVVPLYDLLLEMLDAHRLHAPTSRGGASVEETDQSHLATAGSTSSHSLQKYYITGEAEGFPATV

`CC(=O)Nc1cccc(N)c1`: the Potency result in experiment [1], in experiment [2], in [3], in experiment [4], in [5] and in experiment [7] was “inactive” throughout. Besides, the Potency result in experiment [8], in experiment [9], in [10], in [11], in [12] and in experiment [13] was “inactive” throughout. Moreover, the Potency entry in experiment [14], in [15], in [17] and in experiment [18] was “inactive” in each case. For the same compound, the call in experiment [6] and in [16] was inactive.
On to `CC(=O)CC/C=C(\C)CC/C=C(\C)CC/C=C(\C)CCC=C(C)C`, for which the Potency result in experiment [1], in experiment [2], in experiment [3], in experiment [4], in [5] and in [7] was “inactive” throughout. In addition, the Potency result in experiment [8], in [9], in [10], in [11], in [12] and in [13] was “inactive” throughout. The Potency entry in experiment [19], in experiment [15] and in experiment [18] was “inactive” throughout. In addition, the outcome in experiment [6] and in [16] was inactive.
As to `O=C(Nc1ccccc1)c1cc([N+](=O)[O-])ccc1Cl`, the Potency entry in [1], in experiment [2], in experiment [3], in experiment [4], in experiment [5] and in experiment [7] was “inactive” each time. Moreover, the Potency entry in [8], in experiment [9], in [10], in experiment [11], in [12] and in experiment [13] was “inactive” in each case. For the same compound, the Potency entry in experiment [14] and in experiment [15] was “inactive” each time. In addition, the result in experiment [6] and in [16] was inactive. The Potency in experiment [17] is 61.1 µM (active); in [18], 54.5 µM (active).
For the compound `O=C(O)c1ccc2cc(O)ccc2c1`, the Potency result in experiment [1], in experiment [2], in [3], in [4], in experiment [5] and in experiment [7] was “inactive” in each case. Besides, the Potency result in experiment [8], in experiment [9], in experiment [10], in experiment [11], in experiment [12] and in experiment [13] was “inactive” throughout. Also, the Potency result in [14], in [15], in experiment [17] and in experiment [18] was “inactive” throughout. The outcome in experiment [6] and in [16] was inactive.
On to `CCc1ccc2c(c1)C(=O)c1ccccc1C2=O`, for which the Potency entry in experiment [1], in [2], in experiment [3], in experiment [4], in [5] and in experiment [7] was “inactive” each time. The Potency result in experiment [8], in experiment [9], in experiment [10], in experiment [11], in experiment [12] and in [13] was “inactive” throughout. Also, the Potency entry in [14], in experiment [17] and in experiment [18] was “inactive” throughout. Besides, the compound was called inactive in [6] and in experiment [16]. Moreover, the Potency in experiment [15] was 0.77 µM (active).
Consider `COc1ccc(/C(C)=C/C(=O)O)c(OC)c1`, for which the Potency entry in experiment [1], in experiment [2], in experiment [3], in experiment [4], in experiment [5] and in experiment [7] was “inactive” in each case. Further, the Potency entry in [8], in experiment [9], in [10], in experiment [11], in experiment [12] and in [13] was “inactive” each time. Further, the Potency result in [14], in experiment [15], in [17] and in [18] was “inactive” each time. In addition, the call in experiment [6] and in experiment [16] was inactive.
`CCCCCCCCCCCC(=O)OCC`: the Potency result in [1], in [2], in experiment [3], in experiment [4], in experiment [5] and in [7] was “inactive” throughout. For the same compound, the Potency entry in experiment [8], in experiment [9], in [10], in experiment [11], in experiment [12] and in experiment [13] was “inactive” each time. Further, the Potency result in experiment [14], in experiment [15], in experiment [17] and in experiment [18] was “inactive” each time. For the same compound, in experiment [6], the result was inactive.
